# DT40 TDP1 no CPT: qHTS for Inhibitors of human tyrosyl-DNA phosphodiesterase 1 (TDP1): qHTS in cells in absence of CPT; DT40 Tdp1-/- hTDP1 cells, no CPT, ATP luminescence, 48 h; Potency, µM (top dose mostly 46.2 µM), for the others: at the highest dose activity change, negative = growth inhibition, most hits filed as inhibitors; 15% of 420,000 active; AID 686978, 2013; also: potency is read from the fitted curve at half-maximal effect; nearly all actives have a fitted effect of over 55% in size
#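 Luminescent ATP content (CellTiter-Glo) served as the growth readout. Knockout chicken DT40 cells expressing human TDP1 were exposed to compounds without camptothecin for a minimum 48 hr at 37 °C.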
# HT1080 IDH1KD tx: HT-1080 IDH1 knockdown cell toxicity (counter line). Potency, µM (top dose mostly 46.1 µM), inactives show at the highest dose activity, negative = toxicity, usual class: cytotoxic. HT-1080 IDH1 knockdown viability, ATP luminescence, 48 h. AID 686971. 2% of 360,000 active;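 also: potency is read from the fitted curve at half-maximal effect; 0% = DMSO wells and -100% = cell-free medium wells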
#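 Cytotoxicity counter-line: IDH1KD HT-1080, 48 h, CellTiter-Glo. Curves classed by r2, magnitude and activity.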
# TDP1 cell CPT: DT40-hTDP1 cell growth loss with CPT; chicken DT40 Tdp1-/-;hTDP1 cells + 20 nM CPT, ATP luminescence, 48 h; Potency, µM (top dose mostly 46.2 µM), without a hit: at the highest dose activity change, negative = growth inhibition, hits mostly inhibitors; 12% of 420,000 active; also: potency is read from the fitted curve at half-maximal effect; nearly all actives have a fitted effect of over 55% in size
#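 Cell growth measured by CellTiter-Glo luminescence after a minimum 48 h, 37 C compound exposure with 20 nM CPT in Tdp1-knockout DT40 cells stably expressing hTDP1, seeded 400/well; qHTS titration format.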
# ELG1 DNA repair: ELG1-dependent DNA repair inhibition; HEK293T ELG1-luciferase reporter, luminescence, 16 h; DNA damage induced by 5-fluorouridine; Potency, µM (series often up to 46.1 µM), without a hit: at the highest dose activity change, negative = inhibition, hits mostly inhibitors; 2.3% of 330,000 active; AID 504467; also: potency is read from the fitted curve at half-maximal effect; nearly all actives have a fitted effect of over 55% in size
#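 Quantitative HTS, concentration-response format. 2,000 cells/well co-treated with 5-fluorouridine and compound, 16 hr in 5% CO2 at 37 °C; ONE-Glo luminescence read after 30 min.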
# HT1080NT lethal: kills 2HG-producing HT-1080-NT fibrosarcoma cells. HT-1080-NT fibrosarcoma viability, CellTiter-Glo ATP luminescence, 48 h. Potency, µM (highest dose often 46.1 µM), for the others: top-dose activity, negative = less viability, actives largely listed as cytotoxic. 1.6% of 360,000 active;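 also: NT is the 2HG producing partner of a matched IDH1 knockdown line; potency is read from the fitted curve at half-maximal effect; 0% = DMSO-treated cells and -100% = media-only wells without cells; nearly all actives have a fitted effect of over 55% in size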
#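 750 cells/well, RPMI + 5% FBS; 2 h settle, compound pin-transfer, 48 h at 37 degrees C. CellTiter-Glo 10 min RT, luminescence. Normalized to DMSO and media-only wells.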
# IL1B secr inh: inflammasome signaling inhibition, IL-1 beta readout; activity change, % at 57.5 µM; 4.7% of 360,000 active; AID 743279; THP-1 LPS/ATP IL-1B secretion, AlphaLISA, 16 h; stronger effect = lower value; in the data active = activity change below about -50%; inconclusive = mostly about -30% to -49%
#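 THP-1 cells pretreated 1 hr with compounds (up to 57.5 uM final), then stimulated with LPS (250 ng/mL final) plus ATP (1.25 mM final); secreted IL-1B measured by AlphaLISA after 16 hr, decreased signal indicating inhibition.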
# The depositor's hits bear a star; ? = inconclusive; . = no result shown; [ ] = another dose, or the depositor's remark. In the library only some 19% were active in any assay of this set; here they are far more common. Unless noted, calls follow the shape of the dose curve; as a rule, active = well fitted curve in the direction sought with a large enough effect; inconclusive = small, poorly fitted or top-dose-only effect, or another doubt; inactive = no such curve, though single readings can be large; an effect the other way counts as inactive or inconclusive. Unless noted, % is scaled to controls: 0 for no effect and ±100 for the full control effect.
SMILES,DT40 TDP1 no CPT,HT1080 IDH1KD tx,TDP1 cell CPT,ELG1 DNA repair,HT1080NT lethal,IL1B secr inh
CCc1ccn2cc(-c3cc(-c4ccccc4)no3)nc2c1,18µM*,?,?,?,?,-20
CC(=O)Nc1cc(-c2cccc(C(=O)NCCN(C)C)c2)cn2c(-c3ccccc3)cnc12,?,16µM*,?,.,?,-53*
Cc1ccc(CNC(=O)C2CCN(C(=O)c3ccc(-n4ccc5ccccc54)s3)CC2)cc1,?,.,-27%,.,.,.
COC(=O)c1ccc2c(c1)C(=O)/C(=C/c1ccc(C)cc1)O2,13µM*,-3%,18µM*,?,-5%,0
CCOC(=O)c1c(NC(C)=O)c2c3c(sc2n1Cc1nc(-c2ccccc2C)oc1C)CCCC3,-17%,.,0%,.,.,.
COc1cccc(NC(=O)CNc2cc(S(=O)(=O)N3CCOCC3)ccc2N2CCCC2)c1,?,6%,?,?,0%,-1
N#Cc1ccc(/C=N/NC(=O)c2ccccc2F)cc1,7%,15%,2%,?,9%,-1
O=C(COc1ccc(S(=O)(=O)N2CCOCC2)cc1)NCCc1ccc(Cl)cc1,18µM*,-15%,?,.,-15%,-24
CCn1c(=O)n(CC)c2cc(N3CCCC3)c(NC(=O)c3cccc(Cl)c3)cc21,9.2µM*,?,15µM*,?,-21%,-6
O=C(NCc1ccc(F)cc1)c1cc(C2CCCCN2S(=O)(=O)c2ccc(F)cc2F)on1 (configuration not stated),?,6%,23µM*,.,16%,2
CCc1ccc(CNC(=O)C2Cc3cc(S(=O)(=O)N4CCCCCC4)ccc3N2C(C)=O)cc1 (configuration not stated),?,.,23µM*,.,.,.
C#CCOCCOCCOCCNc1nc(N2CCN(C(=O)[C@H](CCCCN)n3cc(CN)nn3)CC2)nc(N2CCN(C(=O)[C@H](CC(N)=O)n3cc(C(N)[C@H](C)CC)nn3)CC2)n1 (some centres not stated),5%,10%,0%,?,6%,8
COc1ccc(OC)c(-c2nn(-c3ccccc3)cc2C(=O)N2CCc3ccccc3C2)c1,?,?,?,?,-18%,?
CCCCn1c(N)c(N(CC(C)C)C(=O)c2cc3c(s2)CCCCC3)c(=O)[nH]c1=O,-22%,5%,-1%,24%,2%,-5
CC(C)(C)OC(=O)N1CCC(CC2CC(c3cccc(Br)c3)=NO2)(C(=O)NCC2CCCCC2)CC1 (configuration not stated),16µM*,-2%,?,0%,-5%,-21
c1ccc(Cn2nnnc2CN2CCN(Cc3ccc4c(c3)OCO4)CC2)cc1,?,0%,21µM*,-3%,-1%,-13
Cc1nnc(N2CCC(C(=O)NC(C)C)CC2)c2nn(-c3ccc(Cl)cc3)c(C)c12,17%,.,8%,.,.,.
COc1cc(SC)ccc1C(=O)NCCc1ccccc1,-107%,?,15µM*,?,24%,-7
COc1cc(-c2cccs2)cc(=O)c2c(C)oc(C)c12,23µM*,12%[9.24 µM],13µM*,-16%,-8%,?
COc1ccc(N2CCN(C(CNC(=O)C(=O)NCCCN(C)C)c3cccnc3)CC2)cc1 (configuration not stated),-29%,.,-3%,.,.,.
COCc1ccc(C(=O)NC2CCCc3c2cnn3-c2cc(C)cc(C)c2)s1 (configuration not stated),21µM*,?,?,?,?,-22
COc1cccc(OCCNc2cc(Cl)ccc2[N+](=O)[O-])c1,0%,2%[9.24 µM],?,?,1%,?
COc1cccc(N2CCN(S(=O)(=O)c3ccc4c(c3)N(C(C)=O)CCO4)CC2)c1,?,-11%,?,-3%,?,-13
CN(CC(=O)Nc1ccc(Cl)cc1)CC(=O)Nc1cc(Cl)ccc1C#N,23µM*,0%[9.24 µM],?,?,?,-84*
COc1ncccc1C(=O)NC1CCCc2c1cnn2-c1cc(C)cc(C)c1 (configuration not stated),-15%,-27%,?,-3%,-25%,-56*
SMILES,DT40 TDP1 no CPT,HT1080 IDH1KD tx,TDP1 cell CPT,ELG1 DNA repair,HT1080NT lethal,IL1B secr inh
O=C(NNC(=O)C12CC3CC(CC(C3)C1)C2)c1ccccn1,5.2µM*,?,4.1µM*,?,-21%,-97*
COc1ccc(CCNC(=O)C2CCCN(C(=O)N(C)C)C2)c(OC)c1 (configuration not stated),-5%,?,-6%,18%,6%,6
COc1ccccc1CNC(=O)COC(=O)Cn1cnc2c1c(=O)n(C)c(=O)n2C,-11%,9%,-4%,.,9%,14
Cn1c(=O)c2c(nc(CN3CCN(CCO)CC3)n2CCc2ccccc2)n(C)c1=O,-14%,-1%,14%,-13%,16%,-23
CCCSc1cc(NCCOC(=O)CCC)c([N+](=O)[O-])c2nonc12,4.6µM*,?,2.6µM*,6%,-2%,-19
Fc1ccc(NC(=S)NNc2ncc(C(F)(F)F)cc2Cl)c(F)c1,13µM*,16µM*,12µM*,?,?,-10
Cn1c(-c2ccsc2)c(-c2cccs2)c2cc(Br)ccc21,?,-3%,?,0%,-1%,10
CC(NC(=O)/C(C#N)=C/c1ccc(OCC(=O)O)cc1)c1ccccc1 (configuration not stated),-7%,-2%,1%,3%,2%,-2
Cc1cccc(NS(=O)(=O)c2cn(C)c(=O)n(C)c2=O)c1C,0%,16%,0%,4%,15%,3
Cc1ccc2oc3c(c(=O)c2c1)C1(C(=O)N(C)c2ccccc21)N(CCCO)C3=O (configuration not stated),-1%,.,-11%,.,.,.
N#Cc1ccc(CSc2nnc(NC(=O)CCc3nc4ccccc4c(=O)[nH]3)s2)cc1,-3%,3%,5%,3%,4%,-7
COC(=O)[C@@]1(C(C)C)N=C(c2cc(OC)c(OC)c(OC)c2)[C@]2(O1)C(=O)N(C)c1ccc(Cl)cc12,?,-24%,?,.,-13%,11
O=C(/C=C/c1cccs1)NC(=S)NNC(=O)c1ccccc1O,4.6µM*,?,5.2µM*,?,-19%,112
C=CCn1c(SCc2ccc(F)cc2)nc2c1c(=O)[nH]c(=O)n2C,?,-1%,?,-1%,-7%,17
O=C(CNC(=S)NC(=O)c1cccs1)c1ccccc1,15µM*,10%,16µM*,?,14%,-13
C=CCOc1ccc(CNc2ccc3[nH]c(=O)[nH]c3c2)cc1,?,-3%,?,-1%,22%,-3
COc1ccc(S(=O)(=O)N2CCCCC2c2cc(C(=O)Nc3ccc4c(c3)OCO4)no2)cc1 (configuration not stated),15µM*,?,18µM*,.,-27%,0
